VACV mCherry inh – vaccinia inhibition (mCherry reporter). Vaccinia virus mCherry reporter infection, fluorescence. Potency, µM (titrated, usually from 36.5 µM), actives largely listed as inhibitors. 310,000 compounds, 0.63% hits. AID 720579; calls by dose curve; tested in A549 cells; note: nearly all actives have a fitted effect of over 35% in size
HCV inhibitor – HCV inhibition | 340,000 compounds, 3.4% hits | Potency, µM (highest dose often 41.8 µM), usual class: inhibitors | AID 651820 | Huh7.5.1 HCVcc-Cre infection, luciferase reporter, 44 h
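Whole-lifecycle infectious HCVcc-Cre system; cells 1,000/well, compound then virus (~0.5 moi) added 4 h after plating, 44 h culture. Luciferase read 15 sec following 15 min substrate incubation, room temp.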
VACV Venus inh – vaccinia inhibition (Venus reporter) | Vaccinia virus Venus reporter expression, fluorescence | Potency, µM (doses to about 36.5 µM), most hits filed as inhibitors | AID 720580 | 330,000 compounds, 0.46% hits; calls by dose curve; tested in A549 cells; note: nearly all actives have a fitted effect of over 30% in size
NS1 function inh – blocks influenza NS1 protein function; 270,000 compounds, 0.4% hits; Potency, µM (highest dose often 46.1 µM); AID 2326; calls by dose curve; note: actives are rising curves; nearly all actives have a fitted effect of over 50% in size
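A cell-based growth assay was used: compounds that relieve NS1-induced slow growth of budding yeast raise OD600. Assay medium was yeast nitrogen base with ammonium sulphate and -URA supplement, pH 6.0, with 2% galactose.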
Pf growth 96h – inhibits malaria parasite growth, 96 h; Potency, µM (titrated, usually from 28.7 µM), usual class: inhibitors; P. falciparum luciferase reporter growth, 96 h; 320,000 compounds, 6.9% hits
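Infected RBCs, 2% Hct / 0.05% parasitemia final; luciferase-reporter P. falciparum; cpd 96 h, 37 C, 5% CO2; luciferase detection reagent; luminescence.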
Pf growth 48h – inhibits P. falciparum growth in the first generation, 48 h | P. falciparum luciferase growth in erythrocytes, 48 h | Potency, µM (top dose mostly 28.7 µM), actives largely listed as inhibitors | 310,000 compounds, 5.9% hits | AID 504832
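Luciferase-expressing P. falciparum in infected erythrocytes (2% hematocrit, 0.1% parasitemia final) in RPMI 1640/0.5% Albumax were exposed to compound for 48 hours at 37 C, 5% CO2; growth read as luminescence.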
A number is an active result; - = inactive; ? = inconclusive; . = not tested or not shown; [ ] = dose if it differs, or a comment. In the library only some 11% were active in any assay of this set; here they are far more common. Unless noted, calls come from the whole dose curve; as a rule, active = well fitted inhibition curve with a large enough effect; inconclusive = small, poorly fitted or top-dose-only effect, or another doubt; inactive = no such curve, though single readings can be large or run the other way.

SMILES	VACV mCherry inh	HCV inhibitor	VACV Venus inh	NS1 function inh	Pf growth 96h	Pf growth 48h
CCOc1ccc(S(=O)(=O)N2CCCCCC2)cc1	.	-	.	-	?	.
COc1ccccc1NC(=O)/C(=C\c1cccnc1)NC(=O)c1ccccc1	-	-	-	-	-	-
CCc1ccc(NC(=O)c2cnc(N3CCN(c4ccccn4)CC3)c3ccccc23)cc1	-	4.5µM	?	.	13µM	?
CCOc1ccc2nc(NC(=O)CSCC(=O)Nc3cc(C)on3)sc2c1	-	-	-	.	-	-
COc1ccc(C(C)=O)cc1CC(C(=O)c1ccc(F)cc1)N(C)C (stereo not given)	-	-	-	?	10.4µM	?
O=[N+]([O-])c1ccc(C2Nc3cccc4cccc(c34)N2)cc1	-	-	-	-	13.1µM	-
Cn1c(SCC(=O)c2ccccc2)nnc1-c1cnccn1	.	-	.	-	8.3µM	-
Cc1nc2ncnn2c(C)c1CCC(=O)NC(C)CCc1ccco1 (stereo not given)	.	-	.	?	11.7µM	-
CCCCCC(=O)N[C@@H](c1ccccc1)[C@@H](O)C(=O)O[C@H]1C[C@@]2(O)[C@@H](OC(=O)c3ccccc3)C3[C@](C)(C(=O)[C@H](OC(C)=O)C(=C1C)C2(C)C)[C@@H](O)C[C@H]1OC[C@@]31OC(C)=O (stereo not given in full)	?	?	?	-	?	?
O=CNC1CCCc2c1[nH]c1ccc(Cl)cc21 (stereo not given)	-	7.1µM	-	-	.	-
Cc1ccc(-c2cc(C(=O)NCc3ccc4c(c3)OCO4)[nH]n2)c(O)c1C	.	-	.	?	12µM	-
CCN(CC)CCNC(=O)c1cn(CC)c2ccc(S(=O)(=O)N3CCc4ccccc4C3)cc2c1=O	-	?	-	-	1.04µM	?
CCc1ccc(NC2=CC(=O)C(=O)c3ccccc32)cc1	-	?	-	.	0.0738µM	0.0828µM
COc1ccc(-c2csc3ncnc(N4CCN(S(=O)(=O)c5cccc(C(F)(F)F)c5)CC4)c23)cc1	-	?	-	.	-	10µM
Cc1ccc(-c2cn3nc(N4CCC(C(=O)Nc5ccccc5C)CC4)sc3n2)cc1	-	.	-	.	.	.
CC1Cc2ccccc2N1S(=O)(=O)c1cccc(C(=O)NNC(=O)c2ccccc2F)c1 (stereo not given)	.	-	.	.	?	-
Cc1ccc(-c2csc(N(C)C(=O)c3c(C)nn(-c4ccccc4)c3Cl)n2)cc1	-	-	-	-	?	11.7µM
CC(C)N1CCN(C(=O)c2cccc(Cl)c2)CC1	-	-	-	-	-	-
Cc1cc(C)cc(N(CC(=O)Nc2ccc(-c3nc4ccc(C)cc4s3)cc2)S(C)(=O)=O)c1	-	-	-	-	4.1µM	-
Cc1cccc(C(=O)N2CCC(=O)N([C@H](COCc3ccccc3)Cc3ccccc3)CC2)c1	-	.	-	.	.	.
CCN1C[C@@H]2[C@@H]3C(=O)N(C)C(=O)[C@@H]3[C@](Cc3ccccc3)(C1=O)N2C(=O)c1ccc(C)cc1	-	-	-	.	.	.
CCN(CC)c1ccc(/C=C(\C#N)C(=O)NCc2ccco2)cc1	.	-	.	-	?	?
CC(C)NC(=O)NNC(=O)Cn1nnc(-c2cccc(Cl)c2Cl)n1	-	-	-	-	-	-
CC(=O)Oc1ccccc1C(=O)Oc1ccc(/C=N/n2cnnc2)cc1	.	-	.	-	8.3µM	-
CCOc1ccc(NC(=NCc2ccc3c(c2)OCO3)SC2CC(=O)N(c3ccc(C(=O)O)cc3)C2=O)cc1 (stereo not given)	-	-	-	-	9.3µM	?
SMILES	VACV mCherry inh	HCV inhibitor	VACV Venus inh	NS1 function inh	Pf growth 96h	Pf growth 48h
CCN(CC)c1c([N+](=O)[O-])ncn1C	.	-	-	-	.	-
O=C(NCCCN1CCCC1)c1ccc2c(c1)N(Cc1cccc(Cl)c1)C(=O)c1ccccc1S2=O (stereo not given)	.	?	.	-	-	3.29µM
COc1ccccc1CC1(C)NC(=O)N(CC(=O)N2CC(C)OC(C)C2)C1=O (stereo not given)	-	-	?	-	0.522µM	-
CCN1CCN(C(=O)C(NS(=O)(=O)c2ccc3nc(C)sc3c2)C(C)C)CC1 (stereo not given)	-	-	-	-	9.3µM	.
C#CCNC(=O)C1=C[C@H](c2coc3ccccc3c2=O)C[C@H](OCCCCO)O1	-	-	-	-	-	-
COc1ccccc1-n1c(CNc2ccc(F)cc2)nnc1SCC(=O)Nc1cc(C)on1	.	-	-	-	-	13.1µM
O=C(/C=C/c1ccccc1[N+](=O)[O-])NCc1ccccc1Cl	?	-	-	.	-	-
COc1ccc(NC(=O)COc2ccccc2Cl)cc1S(=O)(=O)N1CCCCC1	-	10µM	?	.	10µM	12µM
Cc1ccc(-c2nsc3c(N4CCN(C(=O)c5ccco5)CC4)ncnc23)cc1	.	.	.	3.5µM	-	-
Cc1ccc(NNC(=O)c2cc(C(C)(C)C)nn2Cc2ccccc2)cc1	?	?	-	-	?	?
CN(C)CCN(C)c1cc2c(c3c1ccn3C)C1CCC2O1 (stereo not given)	-	.	-	.	.	.
c1ccc(Cn2nnc3ccccc32)cc1	-	-	-	-	?	-
Cn1nc(C(=O)Nc2cccc(C(=O)NC3CC3)c2)c2ccccc2c1=O	.	?	.	.	-	-
CCC1CCCCN1CCCNC(=O)c1ccc2c(c1)N(Cc1c(F)cccc1Cl)C(=O)CS2 (stereo not given)	.	-	.	-	?	13µM
C/C=C(\C)C(=O)N[C@@H](c1ccccc1)[C@@H](O)C(=O)O[C@H]1C[C@@]2(O)[C@@H](OC(=O)c3ccccc3)C3[C@](C)(C(=O)[C@H](OC(C)=O)C(=C1C)C2(C)C)[C@H](O)C[C@H]1OC[C@@]31OC(C)=O (stereo not given in full)	-	?	-	-	?	?
COc1ccc(OC)c(NC(=O)CSc2nc(O)cc(=O)n2CC(C)C)c1	-	-	-	.	.	.
COc1ccc(-c2nnc3ccc(SCC(=O)Nc4cc(C)on4)nn23)cc1	.	.	.	.	?	-
COc1ccc(Cl)cc1NC(=O)CN1C(=O)NC(C)(Cc2ccc(OC)c(OC)c2)C1=O (stereo not given)	.	-	.	.	-	?
O=C(Nc1ccccc1-c1ccccc1)c1cccc([N+](=O)[O-])c1	.	?	.	-	9.3µM	?
CCc1cc(C(=O)c2ccc(OC)cc2)c(NC(=O)COCC(=O)O)s1	.	-	.	-	-	-
N#Cc1ccsc1NC(=O)CSc1nnnn1-c1ccc(O)cc1	.	-	.	-	-	-
CC(=O)Oc1ccc(-n2c(=O)c3ccccc3c3ccccc3c2=O)cc1	-	?	-	-	?	-
Cc1ccc2oc(=O)n(CCOc3ccccc3C)c2c1	-	-	-	-	-	2.62µM
CC(C)(C)C1CCC(=NOC(=O)c2ccc(F)cc2)CC1 (stereo not given)	-	-	-	.	10µM	?
O=C(Nc1ccc(-c2csc(Nc3cccc(C(F)(F)F)c3)n2)cc1)c1cc([N+](=O)[O-])cc(C(F)(F)F)c1	-	?	?	-	0.465µM	0.828µM
N#C/C(=C\c1ccc(Sc2ccccc2)o1)c1nc2ccccc2[nH]1	-	?	-	-	1µM	?
COc1cc(OC)c(OC)cc1/C=N/NC(=S)NCCN1CCOCC1	-	-	-	.	-	-
O=C1NC(=O)/C(=C\c2ccccc2OCc2ccc([N+](=O)[O-])cc2)N1	.	?	.	-	12µM	-
Nc1nsnc1C(=O)NCCO	.	-	.	-	2.33µM	-

Screens from PubChem.
